PubChem BioAssay (Tox21)
Records with an inconclusive call do not appear. A call without a number means that no potency is given here. Active and inactive are the calls of the source. Unless noted, calls follow the shape of the dose curve; as a rule, active = well fitted curve in the direction sought with a large enough effect in the repeat runs; inconclusive = weak or mixed curves; inactive = no such curve, though single readings can be large; an effect the other way counts as inactive or inconclusive.

Columns and labels:
[1] = qHTS assay to identify small molecule antagonists of the peroxisome proliferator-activated receptor delta (PPARd) signaling pathway - cell viability counter screen (AID 743213); details: PPARd-bla HEK293H viability, CellTiter-Glo luminescence, 17 h; series mostly up to 62 µM; also: nearly all actives have a fitted effect of over 50% in size
Outline: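 HEK293H cells with the PPARd UAS-bla reporter, co-treated 17 h at 37 C with compounds and L165041 (300 nM final), were lysed with CellTiter-Glo. Luminescence indicated viable cell content.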

[2] = target: Bile acid receptor (Homo sapiens) (UniProt Q96RI1); assay: qHTS assay to identify small molecule antagonists of the farnesoid-X-receptor (FXR) signaling pathway (AID 743217; active = well fitted inhibition curve with a large enough effect in the signal ratio in the repeat runs, not every such curve was filed as active; the % refers to the signal ratio); details: HEK293T FXR-UAS-bla, beta-lactamase ratio, CDCA-stimulated, 16 h; series mostly up to 62.6 µM
Bile acid receptor (Homo sapiens), sequence (Q96RI1 whole entry, looked up): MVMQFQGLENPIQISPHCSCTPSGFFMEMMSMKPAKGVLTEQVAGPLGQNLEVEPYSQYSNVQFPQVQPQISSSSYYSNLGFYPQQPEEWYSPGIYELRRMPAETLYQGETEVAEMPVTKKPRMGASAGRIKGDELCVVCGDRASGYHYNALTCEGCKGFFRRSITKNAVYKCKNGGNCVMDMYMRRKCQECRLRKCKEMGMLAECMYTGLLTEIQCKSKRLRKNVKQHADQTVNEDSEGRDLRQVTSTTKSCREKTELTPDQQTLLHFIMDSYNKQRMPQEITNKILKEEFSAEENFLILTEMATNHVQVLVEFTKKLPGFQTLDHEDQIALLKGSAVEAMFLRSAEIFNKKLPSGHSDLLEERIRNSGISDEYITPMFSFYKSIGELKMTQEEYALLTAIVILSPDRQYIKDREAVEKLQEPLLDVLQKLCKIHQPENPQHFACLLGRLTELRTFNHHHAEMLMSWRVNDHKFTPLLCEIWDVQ
Outline: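 Screen of the Tox21 10K library in quantitative HTS format using FXR-UAS-bla HEK 293T reporter cells. Agonist chenodeoxycholic acid, 50 uM final, added with compounds; 16 h incubation at 37 °C; beta-lactamase FRET fluorescence measured.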

[3] = target: Bile acid receptor (Homo sapiens) (UniProt Q96RI1); assay: qHTS assay to identify small molecule agonists of the farnesoid-X-receptor (FXR) signaling pathway (AID 743220; active = well fitted activation curve with a large enough effect in the signal ratio in the repeat runs, not every such curve was filed as active; the % refers to the signal ratio); details: HEK293T FXR-UAS-bla, beta-lactamase FRET ratio, 16 h; series mostly up to 62.6 µM
Outline: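 FXR-UAS-bla HEK 293T cells carrying a UAS-driven beta-lactamase reporter were plated for 5 h at 37C/5% CO2, then exposed to DMSO-dissolved Tox21 10K compounds for 16 h at 37C. A LiveBLAzer B/G FRET substrate was loaded for 2 h at room temperature before fluorescence reading.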

[4] = qHTS assay to identify small molecule antagonists of the farnesoid-X-receptor (FXR) signaling pathway - cell viability counter screen (AID 743221; active = well fitted cell-killing curve with a large enough effect in the repeat runs, not every such curve was filed as active; also: nearly all actives have a fitted effect of over 50% in size); details: FXR-bla HEK293T viability, CellTiter-Glo luminescence, 16 h; series mostly up to 62.6 µM
Outline: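 HEK 293T FXR-bla cells, 5 h pre-incubation; compound + CDCA 50 uM final, 16 h, 37 C; beta-lactamase FRET read first, then CellTiter-Glo luminescence, 30 min RT.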

[5] = target: Vitamin D3 receptor (Homo sapiens) (UniProt P11473); assay: qHTS assay to identify small molecule agonists of the vitamin D receptor (VDR) signaling pathway (AID 743222; calls by dose curve); details: HEK293T VDR-UAS-bla, beta-lactamase FRET ratio, 16 h; series mostly up to 63.5 µM
Vitamin D3 receptor (Homo sapiens), sequence (P11473 whole entry, looked up): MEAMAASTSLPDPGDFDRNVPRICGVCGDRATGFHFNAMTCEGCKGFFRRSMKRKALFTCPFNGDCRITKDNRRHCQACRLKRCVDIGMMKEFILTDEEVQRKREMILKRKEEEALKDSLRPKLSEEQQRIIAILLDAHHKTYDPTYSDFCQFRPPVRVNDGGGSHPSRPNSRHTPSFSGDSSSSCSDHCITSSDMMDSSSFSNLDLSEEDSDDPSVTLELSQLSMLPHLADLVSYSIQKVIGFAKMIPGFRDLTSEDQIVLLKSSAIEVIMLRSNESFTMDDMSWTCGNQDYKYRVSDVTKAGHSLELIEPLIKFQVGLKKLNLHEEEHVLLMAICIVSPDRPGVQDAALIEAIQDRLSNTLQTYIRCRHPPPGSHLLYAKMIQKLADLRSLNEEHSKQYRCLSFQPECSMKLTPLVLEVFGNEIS
Outline: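 Fluorescence from cleaved LiveBLAzer B/G FRET substrate served as readout. VDR-bla cells had been treated 16 h at 37C with test compounds in DMSO, following a 4 h settling period, and substrate was loaded for 2 h at RT.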

[6] = target: Peroxisome proliferator-activated receptor delta (Homo sapiens) (UniProt Q03181); assay: qHTS assay to identify small molecule antagonists of the peroxisome proliferator-activated receptor delta (PPARd) signaling pathway (AID 743215; active = well fitted inhibition curve with a large enough effect in the signal ratio in the repeat runs, not every such curve was filed as active; the % refers to the signal ratio;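 also: cells stimulated with agonist L165041 at 300 nM final during compound exposure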); details: HEK293H PPARd-UAS-bla, beta-lactamase FRET ratio, antagonist, 17 h; series mostly up to 62 µM
Peroxisome proliferator-activated receptor delta (Homo sapiens), sequence (Q03181 whole entry, looked up): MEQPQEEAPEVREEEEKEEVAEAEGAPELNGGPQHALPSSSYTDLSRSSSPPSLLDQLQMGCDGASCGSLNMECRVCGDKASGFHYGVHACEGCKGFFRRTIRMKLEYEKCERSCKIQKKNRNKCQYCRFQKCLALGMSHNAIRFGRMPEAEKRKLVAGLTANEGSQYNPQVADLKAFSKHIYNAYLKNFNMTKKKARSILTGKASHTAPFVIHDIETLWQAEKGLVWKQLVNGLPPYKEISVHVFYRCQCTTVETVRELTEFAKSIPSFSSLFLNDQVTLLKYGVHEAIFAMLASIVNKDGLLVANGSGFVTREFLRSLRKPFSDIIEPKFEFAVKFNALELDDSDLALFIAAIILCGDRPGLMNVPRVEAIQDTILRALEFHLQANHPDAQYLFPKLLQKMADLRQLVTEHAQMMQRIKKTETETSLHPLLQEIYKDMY
Outline: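 Plated HEK293H PPARd-bla cells rested 5 h at 37 C and 5% CO2. Compound, then agonist L165041 at 300 nM final, was added; 17 h at 37 C followed. Substrate loading, 2 h room temperature, fluorescence measured.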

[7] = target: Vitamin D3 receptor (Homo sapiens) (UniProt P11473); assay: qHTS assay to identify small molecule antagonists of the vitamin D receptor (VDR) signaling pathway (AID 743223; active = well fitted inhibition curve with a large enough effect in the signal ratio in the repeat runs, not every such curve was filed as active; the % refers to the signal ratio); details: VDR-UAS-bla HEK293T, beta-lactamase FRET ratio, 16 h; series mostly up to 61 µM
Outline: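 Beta-lactamase reporter read-out: FRET substrate fluorescence after 2 h at room temperature, following 16 h exposure of VDR-bla cells to test compound plus 3 nM (final) 1alpha,25-dihydroxyvitamin D3 agonist at 37C.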

[8] = qHTS assay to identify small molecule agonists of the farnesoid-X-receptor (FXR) signaling pathway - cell viability counter screen (AID 743218); details: FXR-bla HEK293T viability, CellTiter-Glo luminescence, 16 h; series mostly up to 62.6 µM; also: nearly all actives have a fitted effect of over 45% in size; also: potency is read from the fitted curve at half-maximal effect
Outline: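 Viability of FXR-bla HEK 293T cells is measured by ATP-based CellTiter-Glo luminescence following 16 h compound treatment at 37 C and a prior 2 h room-temperature beta-lactamase substrate step.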

With `O=S(=O)(Oc1ccc(Cl)cc1)c1ccccc1` the Potency [1] was “inactive”, the Potency [2] was “inactive” and the Potency [3] was “inactive”. The Potency [4] was “inactive” and the Potency [5] was “inactive”.
For `C=C1C(=C/C=C2\CCC[C@]3(C)[C@@H]([C@H](C)/C=C/[C@@H](O)C4CC4)CC[C@@H]23)C[C@@H](O)C[C@@H]1O`, the Potency [3] was “inactive”.
For `CCN(CC)CCOC(=O)C(c1ccccc1)C1CCCCC1` (stereo not given), the Potency [6] was “inactive”, the Potency [4] was “inactive” and the outcome [7] was “inactive”.
With `C#C[C@]1(O)CC[C@H]2[C@@H]3CCc4cc(OC5CCCC5)ccc4[C@H]3CC[C@@]21C` the Potency [8] was 26.6 µM (active), the Potency [5] was “inactive” and the outcome [7] was “inactive”.
With `CCCCC/C=C\C/C=C\CCCCCCCC(=O)NC(C)c1ccccc1` (stereo not given) the Potency [6] was “inactive”, the Potency [8] was “inactive” and the Potency [4] was “inactive”.
For `CC[N+](C)(CC)CCOC(=O)C(O)(c1ccccc1)C1CCCCC1` (stereo not given), the Potency [1] was “inactive”, the Potency [8] was “inactive” and the Potency [4] was “inactive”. For the same compound, the Potency [5] was “inactive” and the outcome [7] was “inactive”.
